# Experimental data: the supplement of paper PMC6555819
# Assays:
# Test in all cases: PBM binding z-score (relative to random genomic background probes); higher = stronger binding; sequences stand for … in GC…GCGATTGACAGCGTAGAATGAAGG
# [1] = tested on: FXR:RXRa (NR concentration 270 nM, RXRa partner concentration 90 nM)
# Summary of the method: (§1)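 Binding z-scores were set against random background probes. The data came from custom Agilent 4×180K protein-binding microarrays carrying double-stranded probes with 34-nt variable regions, incubated 1 h with ligand-free nuclear receptor dimers. Partner-specific antibodies detected binding, and scanned fluorescence was regression-normalized.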
# [2] = tested on: LXRa:RXRa (NR concentration 270 nM, RXRa partner concentration 90 nM)
# Summary of the method: as §1
# [3] = tested on: LXRa homodimer (NR concentration 270 nM)
# Summary of the method: as §1
# [4] = tested on: LXRb:RXRa (NR concentration 270 nM, RXRa partner concentration 90 nM)
# Summary of the method: as §1
# [5] = tested on: LXRb homodimer (NR concentration 270 nM)
# Summary of the method: as §1
# [6] = tested on: PPARa:RXRa (NR concentration 270 nM, RXRa partner concentration 90 nM)
# Summary of the method: as §1
# [7] = tested on: PPARg:RXRa (NR concentration 180 nM, RXRa partner concentration 90 nM)
# Summary of the method: as §1
# [8] = tested on: PPARg:RXRa 270nM:90nM, anti-RXR (NR concentration 270 nM, RXRa partner concentration 90 nM)
# Summary of the method: as §1
# [9] = tested on: PPARg:RXRa 30nM:10nM, anti-RXR (NR concentration 30 nM, RXRa partner concentration 10 nM)
# Summary of the method: as §1
# [10] = tested on: PPARg:RXRa 90nM:30nM, anti-RXR (NR concentration 90 nM, RXRa partner concentration 30 nM)
# Summary of the method: as §1
# [11] = tested on: PPARg:RXRa DBDmut IVT, anti-RXR (DBD mutation: RXRa K156A/R161A, NR concentration 270 nM, RXRa partner concentration 90 nM)
# Summary of the method: as §1
# [12] = tested on: PPARg:RXRa IVT, anti-PPARg (NR concentration 270 nM, RXRa partner concentration 90 nM)
# Summary of the method: as §1
# [13] = tested on: PPARg DBDmut:RXRa IVT, anti-PPARg (DBD mutation: PPARg1 K132A/R137A, NR concentration 270 nM, RXRa partner concentration 90 nM)
# Summary of the method: as §1
# [14] = tested on: PPARg DBDmut IVT, anti-PPARg (DBD mutation: PPARg1 K132A/R137A, NR concentration 270 nM)
# Summary of the method: as §1
# [15] = tested on: PPARg homodimer (NR concentration 180 nM)
# Summary of the method: as §1
# [16] = tested on: PXR:RXRa (NR concentration 270 nM, RXRa partner concentration 90 nM)
# Summary of the method: as §1
# [17] = tested on: PXR homodimer (NR concentration 270 nM)
# Summary of the method: as §1
# [18] = tested on: RARa:RXR (NR concentration 270 nM, RXRa partner concentration 90 nM)
# Summary of the method: as §1
# [19] = tested on: RARa homodimer (NR concentration 270 nM)
# Summary of the method: as §1
# [20] = tested on: RARb:RXRa (NR concentration 270 nM, RXRa partner concentration 90 nM)
# Summary of the method: as §1
Sequence,PBM binding z-score [1],PBM binding z-score [2],PBM binding z-score [3],PBM binding z-score [4],PBM binding z-score [5],PBM binding z-score [6],PBM binding z-score [7],PBM binding z-score [8],PBM binding z-score [9],PBM binding z-score [10],PBM binding z-score [11],PBM binding z-score [12],PBM binding z-score [13],PBM binding z-score [14],PBM binding z-score [15],PBM binding z-score [16],PBM binding z-score [17],PBM binding z-score [18],PBM binding z-score [19],PBM binding z-score [20]
ACAGACAGGTGAGGAAGGTAACTCAGGCTATCAT,0.118,-0.0457,-0.223,0.105,-0.143,0.173,0.575,-0.276,0.0158,-0.414,0.129,0.785,0.395,-0.587,-0.277,-0.058,-0.158,0.108,0.0819,0.494
CCGACTGGGGCAGAAAGTTTACCATACCATCCGG,-0.706,-0.595,-0.267,-0.494,-0.896,-0.213,0.681,0.251,-0.507,-0.116,1.85,0.907,-1.52,-1.73,0.00802,-0.282,0.645,-0.677,-0.166,0.775
TAGCTTAGGTCATTCAGGGGCCAGTATAGAAAGC,4.82,4.33,0.984,3.31,1.67,3.69,1.38,2,0.369,1.11,1.24,1.84,0.465,1.33,2.5,2.96,0.636,4.06,0.433,3.88
TTTTGTAGATCAAGCAGGTTAAGAAAGCCTGAGT,-0.215,-0.0979,0.00472,0.194,-0.0652,0.567,-0.416,0.238,0.224,-0.0432,0.762,1.22,1.82,1.21,0.487,0.303,0.386,0.469,0.538,0.329
TTGAGTAGGTTACCAATGGGGCATTCAGCTTTCT,0.0857,1.41,-0.22,1.21,-0.0643,1.36,1.23,1.9,1.01,1.5,4.77,4.38,0.923,0.772,0.846,0.242,-0.056,0.279,0.0397,1.19
TAGCCTAGGTCATGGGCCAGTATACCACGCGAAC,4.32,3.28,0.195,2.24,-0.333,4.04,3.78,3.66,0.829,2.59,1.08,2.99,0.0326,-0.324,1.77,1.62,-0.133,2.54,-0.386,3.7
GCTTATAGATCAAGGTTAAGAAAGACTAAGCTAA,0.198,0.766,-0.148,0.438,-0.382,1.4,0.991,1.57,0.403,1.13,0.775,0.678,0.643,0.713,0.58,0.457,-0.0715,0.879,0.134,0.997
CACGAAAGGTCGGTTGAGGTGAGTATACGGATAA,2.53,2.25,0.0219,1.7,0.387,3,0.823,1.36,0.246,0.906,0.197,1.19,1.19,0.977,1.22,3.42,0.224,2.96,0.255,3.18
ACTATTAGTTGCCTTAGGGCAACCGATACGACGC,0.218,0.346,0.285,0.202,0.935,0.287,0.672,0.279,0.294,0.358,-0.0728,0.674,0.726,0.896,0.221,0.335,-0.148,0.576,0.282,0.771
CGTCCAAGGTCAGCAGGTCAGCGAAAGCGACGTG,6.11,4.35,0.407,3.19,-0.541,4.9,4.79,4.99,1.45,3.69,3.38,3.9,-0.473,-0.272,3.39,4.07,0.421,5.3,1.49,5.43
CAAACTAGGTCAAGGTCCAAGTCGGTTTGTGCCA,3.75,2.44,0.225,1.55,-0.00943,5.05,8.9,7.5,6.37,7.89,8.66,8.37,3.91,1.65,2.64,1.63,-0.0807,2.31,0.849,4.18
ATCTCTAGGTAACATGTTCAGTGAAAGAGAGGAC,0.248,0.254,-0.139,0.402,0.902,0.519,1.15,1.25,0.432,1.07,3.39,2.6,1.47,1.39,-0.116,0.0539,-0.0105,0.322,-0.388,0.433
TATACAGGGTCAAAGGCGAGAGTACGAATGTCGA,7.01,6.18,2.21,4.53,2.51,6.19,7.72,6.81,3.94,6.47,2.19,4.69,2.38,1.65,2.22,3.85,0.6,4.91,0.979,4.45
CCGAGTATGTTATGGGGCATTCAGGCAACGGTGA,0.355,-0.00818,-0.0828,0.322,-0.243,0.665,0.711,1.75,0.316,1.35,0.63,0.892,-0.0498,-0.0954,0.937,0.0662,0.093,0.394,0.535,0.242
CTCGATAGGTCGTGCTCAGGTGAGTATACCAAAC,0.909,0.843,-0.342,0.951,-0.454,1.82,0.11,0.394,-0.186,-0.0239,0.241,0.78,-0.285,0.141,0.257,0.623,-0.52,1.44,-0.705,1.77
AGTCAAAGTTCATCTAGGTAGCGTAAGATATGCT,6.22,6.03,4.76,3.76,1.66,4.61,6.29,6.38,3.49,5.38,0.422,2.98,1.02,1.02,2.55,4.98,6.74,3.75,1.85,4.8
AGAATGAGGTTATACGTAGATGAGGGAAGAAAGT,2.17,1.97,0.0433,1.72,0.276,3.19,2.17,2.49,1.05,1.88,3.97,2.32,1.45,0.893,1.18,1.18,0.759,1.96,0.66,1.57
